High-throughput results as filed in PubChem.
Shown are actives, neighbours in structure and some others; about 2.4% of the full set was active somewhere.
JNK3 blocker: JNK3 (human) kinase inhibition. AID 746. inhibition, % at 8 µM. P53779. purified JNK3 kinase activity, HTS. 60,000 compounds, 0.61% hits; in the data active means inhibition above about 17%
HUVEC tox IL1B: toxic to HUVEC cells under IL-1B stimulation | HUVEC cell count loss, Hoechst imaging, IL-1B stimulated | cell count reduction, % at 2 µM | 94,000 compounds, 0.41% hits;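 active means cell count reduction more than 3 SD above the screen-wide mean, cut at about 70% in these data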
NFkB transloc pot: enhances IL-1B driven NFkB nuclear translocation; HUVEC IL-1B NFkB p65 nuclear translocation imaging; activation, % at 2 µM; 94,000 compounds, 0.3% hits; AID 819;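 active means activation above 40%, about the mean plus 3 SD, also judged a hit on visual image review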;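 further: percent activation is computed from the nuclear over cytoplasmic p65 intensity ratio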
Pyk2 oligo antag: blocks oligomerization of human Pyk2 in cells. AID 1347419. z-score (the deposit names both 25 µM and 10 µM). 99,000 compounds, 0.83% hits. Q293 cells, Pyk2 FERM NanoBiT luminescence; active compounds read low;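 active means Z-score of -3 or lower, scaled per plate to the spread of control and sample wells; inactive means z-score above -3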;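 further: negative z-score means lost luminescence so less FERM oligomerization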
FAK inh: inhibitors of human focal adhesion kinase; inhibition, %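 (tested at 7 µM)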; 97,000 compounds, 0.84% hits; Q05397; biochemical FAK kinase activity assay; in the data active means inhibition above about 19%
Target sequence (Q05397 whole entry, looked up): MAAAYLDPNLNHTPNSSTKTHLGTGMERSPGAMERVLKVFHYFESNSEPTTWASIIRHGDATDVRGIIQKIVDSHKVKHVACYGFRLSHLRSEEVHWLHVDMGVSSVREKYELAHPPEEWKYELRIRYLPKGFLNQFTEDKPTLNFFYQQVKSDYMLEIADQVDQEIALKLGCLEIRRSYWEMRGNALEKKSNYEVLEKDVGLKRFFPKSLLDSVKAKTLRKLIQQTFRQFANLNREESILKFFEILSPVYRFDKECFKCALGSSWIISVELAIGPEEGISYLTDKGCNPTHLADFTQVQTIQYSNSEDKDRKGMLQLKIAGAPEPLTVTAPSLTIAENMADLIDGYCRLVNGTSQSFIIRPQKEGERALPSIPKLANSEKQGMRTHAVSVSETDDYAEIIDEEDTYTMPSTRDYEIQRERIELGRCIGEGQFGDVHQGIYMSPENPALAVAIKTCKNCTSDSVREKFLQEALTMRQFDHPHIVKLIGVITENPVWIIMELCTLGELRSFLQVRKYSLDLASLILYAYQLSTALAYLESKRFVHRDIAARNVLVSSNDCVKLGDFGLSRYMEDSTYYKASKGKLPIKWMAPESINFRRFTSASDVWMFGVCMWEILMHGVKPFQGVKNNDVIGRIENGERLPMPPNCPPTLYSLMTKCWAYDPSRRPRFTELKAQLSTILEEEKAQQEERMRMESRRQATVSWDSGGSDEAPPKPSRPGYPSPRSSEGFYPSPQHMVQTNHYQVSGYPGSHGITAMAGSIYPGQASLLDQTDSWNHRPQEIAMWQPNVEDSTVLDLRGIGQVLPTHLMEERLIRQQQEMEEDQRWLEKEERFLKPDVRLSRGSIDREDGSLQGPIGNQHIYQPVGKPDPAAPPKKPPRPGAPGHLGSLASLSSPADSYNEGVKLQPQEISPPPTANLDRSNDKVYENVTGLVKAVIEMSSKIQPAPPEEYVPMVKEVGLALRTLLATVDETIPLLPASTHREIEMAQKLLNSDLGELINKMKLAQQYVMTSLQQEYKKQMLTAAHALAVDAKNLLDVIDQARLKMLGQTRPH
NFkB transloc inh: blocks IL-1B driven NFkB nuclear translocation in HUVEC cells; 94,000 compounds, 0.43% hits; AID 796; inhibition, % at 2 µM; HUVEC IL-1B NFkB p65 nuclear translocation imaging;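 active means inhibition above about 30% together with a positive call from visual inspection of the well image, limit read from the data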;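 further: nuclear over cytoplasmic p65 intensity ratio measured by imaging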
Of the large screens only hits and unclear results are named; the others gave an inactive call.

COc1cc(C(=O)Nc2cccc3cccnc23)cc(OC)c1OC	NFkB transloc inh 39 (no result: JNK3 blocker)
Cc1nc2sccn2c1-c1nc(C2CC2)c(C(=O)c2ccc3c(c2)NC(=O)CO3)s1	none (no result: HUVEC tox IL1B, NFkB transloc pot, Pyk2 oligo antag, FAK inh, NFkB transloc inh)
COc1ccc(N2CCN(C(c3cc(OC)ccc3OC)c3nnnn3Cc3ccco3)CC2)cc1 (centres undefined)	Pyk2 oligo antag -3.2 (no result: HUVEC tox IL1B, NFkB transloc pot, FAK inh, NFkB transloc inh)
CCN(CC)c1ccc(/C=C(/C#N)c2nc3ccc(C)cc3[nH]2)c(OC(C)C)c1	Pyk2 oligo antag -3.1 (no result: JNK3 blocker)
CN1CCc2nc(SCCOc3ccccc3)c(C#N)cc2C1	none
COc1ccccc1CN(Cc1nc2ccccc2c(=O)[nH]1)S(=O)(=O)c1ccc2ccccc2c1	Pyk2 oligo antag -3 (no result: JNK3 blocker)
O=C(CSc1nnc(-c2ccco2)c(-c2ccco2)n1)Nc1ccccc1	none
COC(=O)C1=C(C(=O)OC)SC2(S1)C(C(=O)OC)=C(C(=O)OC)SC1=C2c2cc(C)ccc2NC1(C)C	none (no result: JNK3 blocker)
CC1=C(C(N)=O)C(c2ccc(Cl)cc2Cl)n2ncnc2N1 (centres undefined)	NFkB transloc inh 96
CCOc1ccc(Nc2cc(C)nc(N3CCOCC3)n2)cc1	none
COc1cccc(OC)c1-c1nn2c(-c3ccccc3Cl)nnc2s1	Pyk2 oligo antag -3
CCn1nc([N+](=O)[O-])c(C(C#N)c2nc3cc(C(F)(F)F)ccc3s2)c(Cl)c1=O (centres undefined)	Pyk2 oligo antag -3.3 (no result: JNK3 blocker)
Cc1ccc2c(CN3CCN(CCO)CC3)cc(=O)oc2c1C	Pyk2 oligo antag -3.5 (no result: JNK3 blocker)
N#Cc1c2n(c3c(=O)n(Cc4ccc(Cl)cc4)cnc13)CCCCC2	Pyk2 oligo antag -3.23
CC(=O)Nc1c(I)c(NC(C)=O)c(I)c(C(=O)O)c1I	none (no result: HUVEC tox IL1B, NFkB transloc pot, Pyk2 oligo antag, FAK inh, NFkB transloc inh)
COc1ccc(CCNC(=O)CSc2ncn[nH]2)cc1	none (no result: JNK3 blocker)
Brc1ccc(-c2cn3ccccc3n2)s1	none (no result: JNK3 blocker)
CCOC(=O)C1=C(C)Nc2nnnn2C1c1ccccc1Cl (centres undefined)	NFkB transloc pot 46 (no result: JNK3 blocker)
Cc1ccc(N2C(=O)[C@@H]3[C@H](C2=O)C2c4ccccc4C=CN2[C@@H]3C(=O)c2ccco2)c(C)c1 (some centres undefined)	none
Cc1nn(-c2ccccc2)c2c1C1(C(=O)Nc3ccccc31)N1C(=N2)Sc2ccccc21 (centres undefined)	Pyk2 oligo antag -4.2
CCCCOC(=O)Nc1ccc(C)c(Cl)c1	HUVEC tox IL1B 91 (no result: JNK3 blocker)
O=c1[nH]c2ccccc2c2nc3ccccn3c12	JNK3 blocker 47 (no result: HUVEC tox IL1B, NFkB transloc pot, FAK inh, NFkB transloc inh)
CC(C)n1c(SCC(=O)N2c3ccccc3CCc3ccccc32)nc2c1c(=O)n(C)c(=O)n2C	none (no result: JNK3 blocker, Pyk2 oligo antag)
CC(C)CC(=O)NC1(C(F)(F)F)C(=O)N(Cc2ccccc2)C2=C1C(=O)CC(C)(C)C2 (centres undefined)	NFkB transloc inh 32.8 (no result: JNK3 blocker)
COCc1cc(C)n(CC(=O)Nc2ccc(Cl)cc2Cl)c(=O)c1C#N	NFkB transloc pot 40.7 (no result: JNK3 blocker)
C=CCOc1cccc(C2C(C(=O)c3ccc(C)o3)=C(O)C(=O)N2Cc2ccncc2)c1 (centres undefined)	none
C=CCOc1ccc(Br)cc1/C=N/O	none (no result: JNK3 blocker)
O=C1CC(C(=O)N2CCN(c3ccc(F)cc3)CC2)CN1CCc1ccccc1 (centres undefined)	none (no result: Pyk2 oligo antag)
CN(CCNC(=O)C1CC(=O)N(c2ccc(F)c(Cl)c2)C1)Cc1ccccc1 (centres undefined)	none
N/C(=N\OS(=O)(=O)c1ccc(Br)cc1)c1ccncc1	NFkB transloc inh 35 (no result: JNK3 blocker)
COc1ccc(/C=C(\NC(=O)c2ccccc2)C(=O)N/N=C/c2ccncc2)cc1	none (no result: JNK3 blocker)
Cc1ccc(CNc2oc(-c3ccco3)nc2S(=O)(=O)c2ccccc2)cc1	none (no result: JNK3 blocker)
O=C(Nc1ccccc1Cl)N1CCN(c2ncccn2)CC1	none
CCNC(=O)O/N=C(\C)c1sc(-c2ccc(Cl)cc2)nc1C	none (no result: JNK3 blocker)
Cc1c(C)c2c(C)[nH]nc2oc1=O	HUVEC tox IL1B 76
CN(N)c1nc(-c2ccccc2)nnc1C(F)(F)F	HUVEC tox IL1B 85.8 (no result: JNK3 blocker)
COc1cccc(/C=N/NC(=O)c2[nH]c(C)c(C(=O)N/N=C/c3cccc(OC)c3O)c2C)c1O	none (no result: JNK3 blocker)
O=C(Nc1cccc2cccnc12)c1cccnc1	none
O=c1nc(C(F)(F)F)nc2ccccn12	none
COc1ccc(NC(=O)c2cn(-c3ccccc3)nc2-c2cc3ccccc3o2)cc1	Pyk2 oligo antag -4.5 (no result: JNK3 blocker)
N#Cc1c2n(c3c(=O)n(Cc4ccccc4)cnc13)CCCC2	none
O=C(Nc1ccc2ccccc2c1)c1cn(-c2ccccc2)nc1-c1cccs1	none (no result: JNK3 blocker)
CC1=C(C(N)=O)C(c2ccccn2)n2nc(-c3ccccc3Cl)nc2N1 (centres undefined)	NFkB transloc inh 36 (no result: Pyk2 oligo antag)
CC(=O)N(/N=C1\Sc2ccccc2C1=O)c1ccc(C)cc1C	none (no result: JNK3 blocker)
O=C(COC(=O)c1cnccn1)NCc1ccccc1	none (no result: JNK3 blocker)
Cc1cccc(N2CCN(C(=O)c3ccc(CS(=O)(=O)c4ccccc4C)o3)CC2C)c1 (centres undefined)	NFkB transloc pot 49
CCc1cc2c(cc3c(=O)n(CC(=O)NCCCN(CC)CC)nc(CC)n32)s1	none (no result: JNK3 blocker)
O=C(OCn1nnc2ccccc2c1=O)c1cn(-c2ccccc2)nc1-c1cccnc1	NFkB transloc pot 97.6, Pyk2 oligo antag -4.07
Fc1ccc(NC(=S)Nc2ccc(Br)cc2)cc1	none (no result: JNK3 blocker, HUVEC tox IL1B, NFkB transloc pot, FAK inh, NFkB transloc inh)
NC(=O)c1nsc(C(=O)N(CC(=O)NCc2ccco2)c2ccccc2F)c1N	FAK inh 24 (no result: JNK3 blocker)
COc1ccc(/C=C2\C(=O)N(c3c(Cl)cc(Cl)cc3Cl)N=C2NC(=O)c2cccc([N+](=O)[O-])c2)cc1	Pyk2 oligo antag -3.66 (no result: JNK3 blocker, HUVEC tox IL1B, NFkB transloc pot, FAK inh, NFkB transloc inh)
CCOc1cc(N(CC)CC)ccc1/C=C(/C#N)c1nc2ccccc2[nH]1	Pyk2 oligo antag -3.1 (no result: JNK3 blocker)
CCCOC(=O)NC(CC)COC(=O)Nc1cccc(C)c1C (centres undefined)	none
c1ccc(SCc2nc(-c3ccncc3)no2)cc1	none
Cc1c(C)c2ccc(Oc3ccc([N+](=O)[O-])cc3C(F)(F)F)c(C)c2oc1=O	NFkB transloc pot 67.3 (no result: JNK3 blocker)
COC(=O)c1cc(NC(=O)Nc2ccccc2)ccc1Cl	none (no result: JNK3 blocker, HUVEC tox IL1B, NFkB transloc pot, FAK inh, NFkB transloc inh)
Cc1cc(Oc2ccc(C#N)cc2)nc(N2CCOCC2)n1	NFkB transloc inh 37 (no result: JNK3 blocker)
C=CCOc1nc2c(c(=O)n(C)c(=O)n2C)n1C	HUVEC tox IL1B 85
COc1ccccc1N(C(=O)c1snc(C(N)=O)c1N)C(C(=O)NC1CCCC1)c1ccco1 (centres undefined)	none
O=C(C1CCCCN1S(=O)(=O)c1ccccc1)N1CCCCC1 (centres undefined)	NFkB transloc inh 52 (no result: JNK3 blocker)
O=c1c2ccccc2nc2sc3ccccc3n12	FAK inh 19.9
CCCn1c(NC(=O)c2cccc(S(=O)(=O)N3CCCC3)c2)nc2ccccc21	Pyk2 oligo antag -3.9 (no result: HUVEC tox IL1B, NFkB transloc pot, FAK inh, NFkB transloc inh)
